# Measurements: PubChem BioAssay AID504834 (National Center for Advancing Translational Sciences (NCATS), 2011)
# Hit rate of the full screen: of about 320,000 compounds, about 22,000 (6.9%) were called active. About 27% were inconclusive and are not listed. The list comes from a sample in which actives are over-represented; it also holds similar structures and randomly drawn compounds. Where a call stands in place of a potency, no number is given. Values without a mark were called inactive. Calls come from the whole dose curve; as a rule, active = well fitted inhibition curve with a large enough effect; inconclusive = small, poorly fitted or top-dose-only effect, or another doubt; inactive = no such curve, though single readings can be large or run the other way.
# Assay: Primary qHTS for delayed death inhibitors of the malarial parasite plastid, 96 hour incubation
# Conditions: P. falciparum luciferase reporter growth; series mostly up to 28.7 µM
# Procedure, shortened: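 Delayed-death screen, second-generation endpoint: infected erythrocytes, 2% hematocrit, 0.05% parasitemia final; 96 hours at 37 C, 5% CO2; luciferase detection reagent; luminescence decrease equals reduced growth.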
# Potency is the fitted concentration of half-maximal effect.
SMILES,Potency,"activity change, negative = inhibition"
COCCNC(=O)c1ccc(S(=O)(=O)c2ccc(Cl)cc2)c(NC(C)=O)c1,inactive,–
Cc1nn(C(C)(C)C)c(OC(=O)CC(C)C)c1S(=O)(=O)c1ccccc1,9.28 µM (active),–
COc1ccc(S(=O)(=O)N2CCCC(C(=O)NCCCn3ccnc3)C2)cc1OC (centres undefined),inactive,–
CC(=O)C(C)n1cnc2scc(-c3ccc(C)cc3)c2c1=O (centres undefined),inactive,–
COc1ccccc1C(=O)OCC(=O)NCCNC(=O)COC(=O)c1ccccc1OC,inactive,–
Cc1nn(CC(=O)NC2CCCCC2)c(=O)c2cccn12,inactive,–
CCc1ccc(S(=O)(=O)NCC(O)COc2ccc(OC)cc2)cc1 (centres undefined),inactive,–
O=S1(=O)N=C(N(CCO)/N=C/c2ccccc2F)c2ccccc21,inactive,–
CCn1c(Cc2ccccc2)nnc1SCc1nc2ccccc2c(=O)[nH]1,inactive,–
CC(=O)Nc1ccc(NC(=O)CSc2nnc(C3CC3)n2-c2ccccc2)cc1,inactive,–
Cn1c(=O)oc2cc(S(=O)(=O)N3CCC(C(=O)Nc4ccc(OC(F)(F)F)cc4)CC3)ccc21,inactive,–
COc1ccc(OC)c(/C(C)=N\NC(=O)c2cc3cc(Cl)ccc3n2C)c1,inactive,–
CCOCCCNC(=S)N1CCC(NC(=O)C2CCCCC2)CC1,inactive,–
COc1cc(C(=O)NCc2cc3cc(Cl)ccc3n2C)cc(OC)c1OC,inactive,–
O=c1[nH]c2ccc(S(=O)(=O)N3CCCC3)cc2[nH]1,inactive,–
O=C(COc1ccccc1Cl)Nc1ccccc1C(=O)NC1CC1,inactive,–
Clc1ccc(C2=CSC3=Nc4cccc5cccc(c45)N23)cc1,3.7 µM (active),–
O=C(NCCCn1ccnc1)/C(=C\c1ccccc1F)NC(=O)c1ccccc1,inactive,–
Cc1cc(C)c(S(=O)(=O)n2cc(C(C)C(N)C(=O)O)c3ccccc32)c(C)c1 (centres undefined),inactive,–
Cc1nc2ccccc2c(=O)n1-c1ccc(NS(=O)(=O)c2ccc(F)cc2F)cc1,inactive,–
Brc1ccc2ncnc(NCc3cccnc3)c2c1,inactive,–
Cc1ccc(-c2csc(NC(=O)C3=COCCO3)n2)cc1C,6.57 µM (active),–
O=C(c1ccco1)N1CCN=C1SCc1cccc(Cl)c1,10.4 µM (active),–
COc1ccc(S(=O)(=O)c2c[nH]c(=S)[nH]c2=O)cc1Cl,inactive,–
CC(OC(=O)CNC(=O)c1ccco1)C(=O)Nc1ccc(Cl)cn1 (centres undefined),inactive,–
N#Cc1nc(-c2cccc3ccccc23)oc1N,inactive,–

SMILES,Potency,"activity change, negative = inhibition"
COc1ccc(-c2cc3ncccc3cn2)cc1,inactive,–
C=CCn1c(N)c(C(=O)OCC(C)C)c2nc3ccccc3nc21,inactive,–
COCCn1c(SCc2nc3cc(OC)c(OC)cc3c(=O)[nH]2)nnc1-c1ccncc1,inactive,–
CC(C)OC(=O)CN1C(=O)C(=O)c2ccccc21,2.08 µM (active),–
Cc1ccc(-n2c(SCC(=O)N/N=C/C=C/c3ccccc3[N+](=O)[O-])nc3ccccc3c2=O)cc1,10.4 µM (active),–
Cc1nc2nc(C)c(NS(=O)(=O)c3ccc(C(C)(C)C)cc3)c(=O)n2[nH]1,inactive,–
COCCN1C(=O)C(=O)/C(=C(/O)c2ccc(S(=O)(=O)N3CCOCC3)cc2)C1c1ccc(OC)c(OC)c1 (centres undefined),inactive,–
CN(C)[C@@H]1C(=O)C(C(N)=O)=C(O)[C@@]2(O)C(=O)C3=C(O)c4c(O)ccc(Cl)c4[C@@H](O)[C@H]3C[C@@H]12,0.37 µM (active),–
O=c1[nH]c(CSc2ccccc2)nc2c1oc1ccccc12,5.22 µM (active),–
CC(=O)Nc1ccc(S(=O)(=O)NCC2CCC(C(=O)NCCc3ccccc3)CC2)cc1 (centres undefined),inactive,–
Clc1cccc(CN2COc3c(cc(Cl)c4cccnc34)C2)c1,0.329 µM (active),–
CC(=O)c1c(C)n(-c2ccc(C)cc2)c2ccc(O)cc12,7.38 µM (active),–
O=C(O)c1cc(S(=O)(=O)NC2CCCc3ccccc32)ccc1O (centres undefined),inactive,–
CC1CCN(C(=O)COC(=O)c2cc(=O)[nH]c3ccccc23)CC1,inactive,–
COc1ccc(NC(=O)CCC(=O)Nc2nnc(C3CCCCC3)s2)cc1,inactive,–
Cc1nn(-c2ccccc2)c(C)c1/C=N/NC(=O)CSc1nc2ccccc2c(=O)n1-c1ccccc1,inactive,–
CCCCCCC(O)(CCN1CCCCC1)c1ccccc1 (centres undefined),inactive,–
CCOc1ccc2nc(N(CCN(C)C)C(=O)c3ccc4ccccc4c3)sc2c1,inactive,–
O=C(Nc1nc2ccccc2s1)c1ccc2c(c1)OCO2,inactive,–
NC(=O)c1ccsc1NC(=O)COC(=O)COc1ccc(C=O)cc1,inactive,–
Cc1ccc(C(O)P(=O)(OC(C)C)c2ccc(N(C)C)cc2)cc1 (centres undefined),inactive,–
Nc1nnn(CC(=O)N/N=C/c2ccc(O)cc2)n1,inactive,–
C[C@@H](Nc1nc(-c2ccccc2)nc2c1oc1ccccc12)C(=O)O,inactive,–
CCN(CC)S(=O)(=O)c1ccc(N2CC(C(=O)NCc3cccnc3)CC2=O)cc1 (centres undefined),inactive,–
CCN(CC)c1ccc(NC(=O)c2ccc(=O)[nH]c2)cc1S(=O)(=O)Nc1ccc(OC)cc1,9.28 µM (active),–
CC(C)OC(=O)CN1C(=O)c2ccccc2C1=O,7.38 µM (active),–

SMILES,Potency,"activity change, negative = inhibition"
CCCc1ccc(OCC(O)CN2CCN(CCO)CC2)cc1 (centres undefined),10.4 µM (active),–
Cc1ccc(CNC(=O)c2c(-c3ccccc3)noc2C)cc1,inactive,–
O=C(CSc1nc2ccccc2[nH]1)N/N=C/C=C\c1ccccc1[N+](=O)[O-],inactive,–
COc1cc(C=O)c(Br)cc1OCC(=O)NCc1ccccc1,11.7 µM (active),–
CCCn1nc(C(=O)Nc2ccc3nc(C)sc3c2)c2ccccc2c1=O,inactive,–
CC(NC(=O)COc1cccnc1[N+](=O)[O-])c1ccc(Cl)cc1Cl (centres undefined),inactive,–
O=S(=O)(c1cccc(-c2nnc3n2CCCCC3)c1)N1CCOCC1,inactive,–
COc1ccc(CN2CCCC(N3CCc4ccccc4C3)C2)c(O)c1 (centres undefined),8.28 µM (active),–
O=C1CSC(=S)N1c1ccc(Cl)c(Cl)c1,inactive,–
CCCCn1nc(C(=O)Nc2cccc(C(=O)NC3CC3)c2)c2ccccc2c1=O,11.7 µM (active),–
CC1(C)CC(=O)c2ccc(O)cc2O1,inactive,–
O=C(NCCc1c[nH]c2ccc(Cl)cc12)c1ccc([N+](=O)[O-])cc1,inactive,–
Cn1c(CCC(=O)Nc2ccccc2F)nnc1SCC(=O)Nc1ccccc1Cl,inactive,–
CCN(Cc1ccccc1)C(=O)CCS(=O)(=O)c1ccc2c(c1)oc(=O)n2C,inactive,–
O=[N+]([O-])c1cc([N+](=O)[O-])c2cccnc2c1O,inactive,–
NC(=O)c1ccc(-c2csnn2)cc1,inactive,–
COc1cccc(NC(=O)CCNS(=O)(=O)c2ccc3c(c2)oc(=O)n3C)c1,7.38 µM (active),–
O=C(CSc1ccc(-c2cccs2)nn1)Nc1ccccc1F,2.33 µM (active),–
COCCCn1c(SCC(=O)NC2CCCC2)nnc1-c1ccccc1,inactive,–
COc1ccc(C(=O)NCCNc2ccc([N+](=O)[O-])cn2)cc1,inactive,–
O=S(=O)(c1cccc(-c2cn3ccccc3n2)c1)N1CCCC1,inactive,–
Cn1c2ccccc2c(=O)c2c(O)cccc21,inactive,–
Cc1ccc(N2CC(C(=O)Nc3cc(Cl)ccc3-n3cncn3)CC2=O)cc1 (centres undefined),inactive,–
CCn1c(Cc2ccc(OC)cc2)nnc1SCC(=O)Nc1ccc(N2CCOCC2)cc1,inactive,–
O=C(NC1CC2CCCC(C1)N2C(=O)N1CCCCC1)C1CCCCC1 (centres undefined),14.7 µM (active),–
O=C(OCC(=O)N1CCN(C(=O)c2ccco2)CC1)c1cccc(O)c1,inactive,–

SMILES,Potency,"activity change, negative = inhibition"
CC1CCN(S(=O)(=O)c2ccc3c(c2)n(C)c(=O)n3C)CC1,inactive,–
O=C(NNS(=O)(=O)c1ccc(Cl)cc1)C1CCN(Cc2ccccc2)CC1,inactive,–
CCOC(=O)Nc1sc(C(=O)N(C)C)c(C)c1C(=O)OCC,inactive,–
Cc1c(Cc2ccccc2)c(=O)oc2cc(OCC(N)=O)ccc12,inactive,–
COc1cc(NC(=O)CCS(=O)(=O)c2ccc3c(c2)oc(=O)n3C)cc(OC)c1,1.47 µM (active),–
Cc1nn(C)c(C)c1C(C)NC(=O)c1ccc(OC2CCN(Cc3ccccn3)CC2)cc1 (centres undefined),inactive,–
COc1ccc(C(=O)O)cc1S(=O)(=O)NCc1cccnc1,inactive,–
OCC[C@H]1C[C@@H](O)[C@H](O)[C@]2(OCCCc3ccccc32)O1,inactive,–
C=CCn1c(COc2ccccc2C)nnc1SCC(=O)O,inactive,–
Cc1cccc2c1cnn2C(=O)CCC(=O)NC1CCCCC1,13.1 µM (active),–
CCc1cccc(C)c1NS(=O)(=O)c1cc(Br)cnc1N,inactive,–
Cc1nc(SCC(=O)N2CCc3ccccc3C2)c2c(C)c(C)sc2n1,inactive,–
CCn1nnnc1SCC(=O)Nc1ccc(N(C)C)cc1,inactive,–
Cc1ccc(NC(=O)CCNS(=O)(=O)c2ccc3c(c2)oc(=O)n3C)cc1C,inactive,–
COc1ccc(CN2CCC(n3nccc3NC(=O)CCCc3ccccc3)CC2)cc1C,inactive,–
CS(=O)(=O)N(CC(=O)Nc1ccc(F)cc1)C1CCCCC1,inactive,–
C=CC(COCc1ccccc1)N(Cc1ccccc1)S(=O)(=O)c1ccccc1Br (centres undefined),9.28 µM (active),–
CSCCC(NS(=O)(=O)c1ccc2c(c1)oc(=O)n2C)C(=O)NCc1ccccc1 (centres undefined),inactive,–
COc1ccc(C(C)(C)C)cc1NC(=O)CCN1C(=O)C2CCCCC2C1=O (centres undefined),inactive,–
O=C(NNC(=O)c1cccc(S(=O)(=O)Nc2ccc(Cl)cc2)c1)c1ccc(=O)[nH]c1,inactive,–
COc1ccc(C(=O)NC2CC(C)(C)NC(C)(C)C2)cc1OC,inactive,–
CN(C)NC(=O)c1csnc1-c1c(Cl)cccc1Cl,inactive,–
Cc1csc(NC(=O)CSc2ccc(-c3ccc(F)cc3)nn2)n1,–,-36.6% [at 1.15 µM]
CCOC(=O)c1sc(NC(=O)CCN2CCOCC2)c(C(=O)OCC)c1C,inactive,–
COc1cccc(N2C(=O)CC(N3CCc4ccccc4C3)C2=O)c1 (centres undefined),inactive,–
O=C(CCn1nnc2ccccc2c1=O)N[C@@H](Cc1c[nH]c2ccccc12)C(=O)O,inactive,–
